Reference: the antibiotic and cytotoxicity screens of Wong et al. (2023)
Out of some 39,000 compounds screened, about 3,300 (8.5%) were called active. Only a selection was taken, and actives are over-represented in it overall.

system: HepG2; assay: cytotoxicity call (relative viability < 0.9); conditions: 10 µM

SMILES | cytotoxicity call
C[C@@H]1CCCCO[C@@H](CN(C)Cc2ccc3c(c2)OCO3)[C@@H](C)CN([C@H](C)CO)C(=O)c2cc(NC(=O)Nc3cccc4ccccc34)ccc2O1 | inactive
N[C@H](C(=O)O)c1ccc(C(=O)O)c(O)c1 | inactive
C[C@H](CO)N1C[C@H](C)[C@H](CN(C)Cc2cccc(O)c2)OCc2ccccc2-c2c(n(C)c3ccccc23)C1=O | inactive
COc1ccc2c3c([nH]c2c1)[C@H](CO)N(Cc1ccncc1)C[C@]13CCN(CC1)Cc1ccc(cc1)-c1ccccn1 | inactive
CCCN(C)C[C@H]1Oc2cc(C#Cc3cccc(OC)c3)ccc2S(=O)(=O)N([C@@H](C)CO)C[C@H]1C | inactive
C[C@@H]1CN([C@H](C)CO)C(=O)Cc2cc(NC(=O)Nc3ccc4c(c3)OCO4)ccc2O[C@H]1CN(C)S(=O)(=O)c1cn(C)cn1 | inactive
C[C@H]1CN([C@@H](C)CO)C(=O)Cc2cc(NC(=O)Nc3cccc4ccccc34)ccc2O[C@@H]1CN(C)Cc1ccncc1 | inactive
CCCN(C)C[C@@H]1OCCCC[C@H](C)Oc2ccc(NC(=O)Nc3ccc(F)cc3)cc2C(=O)N([C@@H](C)CO)C[C@@H]1C | inactive
COc1ccc(S(=O)(=O)Nc2ccc3c(c2)C(=O)N([C@@H](C)CO)C[C@H](C)[C@@H](CN(C)C(=O)Nc2ccc4c(c2)OCO4)OCCCC[C@@H](C)O3)cc1 | inactive
C[C@@H]1CCCCO[C@H](CN(C)S(=O)(=O)c2ccc(Cl)cc2)[C@@H](C)CN([C@H](C)CO)C(=O)c2cc(NS(=O)(=O)c3cccs3)ccc2O1 | inactive
Cc1ccc(S(=O)(=O)N(C)C[C@@H]2OCCCC[C@H](C)Oc3ccc(NC(=O)CCC(F)(F)F)cc3C(=O)N([C@H](C)CO)C[C@H]2C)cc1 | inactive
C[C@@H]1CN([C@@H](C)CO)S(=O)(=O)c2ccc(Br)cc2O[C@H]1CN(C)Cc1ccccc1F | inactive
COc1cccc(S(=O)(=O)N2C[C@@H](O)COC[C@H]3O[C@@H](CC(=O)N4CCN(c5ccccc5)CC4)CC[C@@H]32)c1 | inactive
CC(C)NC(=O)Nc1ccc2c(c1)C(=O)N([C@@H](C)CO)C[C@H](C)[C@@H](CN(C)S(=O)(=O)c1cn(C)cn1)OCCCC[C@H](C)O2 | inactive
COc1ccc(NC(=O)N(C)C[C@@H]2Oc3ccc(NC(=O)CCN4CCOCC4)cc3C(=O)N([C@@H](C)CO)C[C@@H]2C)cc1 | inactive
C[C@@H]1CN([C@H](C)CO)C(=O)c2cccc(NC(=O)c3ccc(-c4nccs4)cc3)c2O[C@@H]1CN(C)Cc1ccc(C(=O)O)cc1 | inactive
COc1ccc(NC(=O)Nc2ccc3c(c2)C(=O)N([C@@H](C)CO)C[C@H](C)[C@@H](CN(C)S(=O)(=O)c2cccs2)OCCCC[C@@H](C)O3)cc1 | active
C[C@H]1CN([C@@H](C)CO)C(=O)Cc2cc(NC(=O)Nc3ccc(F)cc3)ccc2O[C@H]1CN(C)Cc1ccc(C(F)(F)F)cc1 | active
CC(C)(C)[S@@](=O)N1Cc2cc(C(=O)NCc3ccc4c(c3)OCO4)nc(-c3cccc(-c4ccncc4)c3)c2[C@H]1CCO | inactive
C[C@@H]1CN([C@H](C)CO)C(=O)Cc2cc(NC(=O)Nc3cccc4ccccc34)ccc2O[C@H]1CN(C)Cc1ccc(Cl)c(Cl)c1 | inactive
Cc1cc(-c2ccccc2)nc(SCc2ccccc2)c1C#N | active
C[C@H](CO)N1C[C@H](C)[C@H](CN(C)C(=O)NC2CCCCC2)OCCCC[C@H](C)Oc2ccc(NC(=O)NC3CCCCC3)cc2C1=O | inactive

SMILES | cytotoxicity call
COc1ccc(NC(=O)Nc2ccc3c(c2)C(=O)N([C@H](C)CO)C[C@H](C)[C@H](CN(C)S(=O)(=O)c2ccc(OC)cc2)OCCCC[C@@H](C)O3)cc1 | inactive
CN1CCN(C(=O)C[C@H]2CC[C@H]3[C@@H](COC[C@H](O)CN3CC3CCCC3)O2)CC1 | inactive
C[C@@H]1CN([C@H](C)CO)C(=O)c2cccc(NS(=O)(=O)c3ccccc3)c2O[C@@H]1CN(C)S(=O)(=O)c1cccs1 | inactive
Cc1noc(C)c1NC(=O)Nc1cccc2c1O[C@@H](CN(C)S(=O)(=O)c1ccccc1)[C@H](C)CN([C@H](C)CO)C2=O | inactive
C[C@@H]1CN([C@@H](C)CO)C(=O)Cc2cc(NC(=O)Cc3cn(C)c4ccccc34)ccc2O[C@H]1CN(C)C(=O)Nc1ccc(C(F)(F)F)cc1 | inactive
COC(=O)[C@H]1CCNCCC1=O | inactive
C[C@@H]1CN([C@H](C)CO)C(=O)c2cc(NC(=O)C3CC3)ccc2O[C@H]1CN(C)S(=O)(=O)c1cn(C)cn1 | inactive
C[C@@H]1CN([C@@H](C)CO)C(=O)c2cc(NS(C)(=O)=O)ccc2O[C@@H]1CN(C)Cc1ccc(C(=O)O)cc1 | inactive
Cc1noc(C)c1NC(=O)Nc1ccc2c(c1)CC(=O)N([C@@H](C)CO)C[C@@H](C)[C@@H](CN(C)CC1CC1)O2 | inactive
C[C@H](CO)N1C[C@H](C)[C@H](CN(C)Cc2ccc3c(c2)OCO3)OCCCC[C@H](C)Oc2ccc(NC(=O)Nc3cccc4ccccc34)cc2C1=O | active
COc1cccc(CNC(=O)C[C@@H]2C=C[C@H](NC(=O)C3CCOCC3)[C@@H](CO)O2)c1 | inactive
CCN(CC)CCOc1ccc2c(c1)C(=O)c1cc(OCCN(CC)CC)ccc1-2 | active
CCN(CC)C(=O)C(C#N)=Cc1cc(O)c(O)c([N+](=O)[O-])c1 | inactive
COCC(=O)N1C[C@H](C)[C@H](OC)CN(C)C(=O)c2ccc(NC(=O)Nc3ccccc3)cc2OC[C@@H]1C | inactive
COc1ccc(S(=O)(=O)Nc2cccc3c2O[C@H](CN(C)S(=O)(=O)c2ccc(OC)cc2)[C@H](C)CN([C@H](C)CO)C3=O)cc1 | inactive
C[C@@H]1CN([C@@H](C)CO)C(=O)c2cc(NS(=O)(=O)c3ccc(F)cc3)ccc2O[C@@H]1CN(C)Cc1ccc(Cl)c(Cl)c1 | inactive
C[C@@H]1CCCCO[C@@H](CN(C)C(=O)CCCN(C)C)[C@@H](C)CN([C@@H](C)CO)C(=O)c2cc(NC(=O)Nc3ccc(C(F)(F)F)cc3)ccc2O1 | inactive
C[C@@H]1CCCCO[C@H](CN(C)C(=O)Nc2ccc3c(c2)OCO3)[C@H](C)CN([C@@H](C)CO)C(=O)c2cc(NS(=O)(=O)c3ccc(Cl)cc3)ccc2O1 | inactive
O=C(C[C@H]1CC[C@H]2[C@@H](COC[C@@H](O)CN2C(=O)Nc2ccc(Cl)cc2)O1)NC1Cc2ccccc2C1 | active
CC(O)C(=O)Nc1c(I)c(C(=O)NC(CO)CO)c(I)c(C(=O)NC(CO)CO)c1I (stereo unspecified) | inactive
Cc1ccc(S(=O)(=O)N(C)C[C@H]2OCCCC[C@H](C)Oc3ccc(NC(=O)Nc4cccc5ccccc45)cc3C(=O)N([C@@H](C)CO)C[C@@H]2C)cc1 | inactive
Cc1noc(C)c1S(=O)(=O)Nc1ccc2c(c1)C(=O)N([C@H](C)CO)C[C@H](C)[C@@H](CN(C)S(=O)(=O)c1cn(C)cn1)OCCCC[C@H](C)O2 | inactive

SMILES | cytotoxicity call
C[C@H]1CN([C@@H](C)CO)C(=O)Cc2cc(NC(=O)Nc3cccc4ccccc34)ccc2O[C@@H]1CN(C)Cc1ccc(Oc2ccccc2)cc1 | inactive
CN1CCN(C(=O)C[C@H]2CC[C@H](NC(=O)Cc3ccccn3)[C@H](CO)O2)CC1 | inactive
COc1ccc(NC(=O)Nc2ccc3c(c2)[C@@H]2C[C@@H](CC(=O)NCc4ccccn4)O[C@H](CO)[C@@H]2O3)cc1 | inactive
C[C@H]1C/C(=C\N(C)C)C(=O)C1=O | active
C[C@H](CO)N1C[C@H](C)[C@@H](CN(C)C(=O)Nc2cccc3ccccc23)OCCCC[C@H](C)Oc2ccc(NS(=O)(=O)c3cn(C)cn3)cc2C1=O | inactive
CCc1nc2ccc(C(=O)N3CCN(S(=O)(=O)CC)CC3)cn2c1N(CC)C(=O)CCC1CCCC1 | inactive
O=C(C[C@@H]1C[C@@H]2c3cc(NC(=O)C4CCOCC4)ccc3O[C@@H]2[C@H](CO)O1)NCc1ccc2c(c1)OCO2 | inactive
Cc1noc(C)c1S(=O)(=O)N(C)C[C@@H]1Oc2ccc(NS(=O)(=O)c3cn(C)cn3)cc2CC(=O)N([C@@H](C)CO)C[C@H]1C | inactive
C[C@H](CO)N1C[C@H](C)[C@H](CN(C)S(=O)(=O)c2cccs2)OCCCC[C@H](C)Oc2ccc(NS(=O)(=O)c3cn(C)cn3)cc2C1=O | inactive
C[C@@H]1CN([C@@H](C)CO)C(=O)Cc2cc(NC(=O)c3ccncc3)ccc2O[C@@H]1CN(C)S(=O)(=O)c1ccccc1 | active
C[C@H]1CN([C@@H](C)CO)C(=O)c2cc(C#CC3(O)CCCC3)cnc2O[C@H]1CN(C)C(=O)Cc1ccncc1 | inactive
Cc1cc(C2CCCCC2)n(O)c(=O)c1.NCCO | active
CC(C)NC(=O)N(C)C[C@H]1Oc2ccc(NC(=O)Nc3ccc4c(c3)OCO4)cc2C(=O)N([C@@H](C)CO)C[C@@H]1C | inactive
C[C@H]1O[C@@H](O[C@H]2[C@@H](O)[C@@H](O)[C@@H](O[C@H]3CC[C@]4(C)[C@H]5CC=C6[C@H]7CC(C)(C)[C@H]8C[C@]7(C(=O)O8)[C@@H](O)C[C@]6(C)[C@@]5(C)CC[C@H]4C3(C)C)O[C@@H]2CO)[C@@H](O)[C@@H](O[C@H]2OC[C@@H](O)[C@@H](O)[C@@H]2O)[C@@H]1O | inactive
Cc1noc(C)c1S(=O)(=O)Nc1ccc2c(c1)C(=O)N([C@@H](C)CO)C[C@@H](C)[C@@H](CN(C)S(=O)(=O)c1ccccc1)O2 | inactive
C[C@@H]1CCCCO[C@H](CN(C)S(=O)(=O)c2ccc(Cl)cc2)[C@H](C)CN([C@@H](C)CO)C(=O)c2cc(NC(=O)C3CCCCC3)ccc2O1 | inactive
C[C@H](CO)N1C[C@H](C)[C@H](CN(C)Cc2ccc(C(F)(F)F)cc2)OCCCC[C@H](C)Oc2ccc(NC(=O)CCCN(C)C)cc2C1=O | active
C[C@H](CO)N1C[C@H](C)[C@H](CN(C)C(=O)Nc2ccccc2)OCCCC[C@H](C)Oc2ccc(NC(=O)NC3CCCCC3)cc2C1=O | inactive
COCC(=O)N(C)C[C@@H]1Oc2cc(C#C[C@@H](C)O)ccc2S(=O)(=O)N([C@H](C)CO)C[C@@H]1C | inactive
COc1ccc([Si](C)(C)[C@@H]2[C@@H](CCn3cc(CCO)nn3)O[C@]3(C(=O)N(Cc4cccc(N5C(=O)c6cccc7cccc5c67)c4)c4ccccc43)[C@H]2C)cc1 | active
Cc1ccc(S(=O)(=O)Nc2ccc3c(c2)C(=O)N([C@H](C)CO)C[C@H](C)[C@H](CN(C)C(=O)Nc2cccc4ccccc24)OCCCC[C@H](C)O3)cc1 | active
C[C@@H]1CCCCO[C@H](CN(C)C(=O)Nc2ccc(F)cc2)[C@H](C)CN([C@H](C)CO)C(=O)c2cc(NC(=O)Nc3ccc(F)cc3)ccc2O1 | inactive
